# Pol beta inh: blocks human DNA polymerase beta activity; P06746; Pol beta primer extension/strand displacement, fluorescence kinetic; Potency, µM (top dose mostly 114 µM), without a hit: top-dose activity change, negative = inhibition, actives largely listed as inhibitors; 1.3% of 340,000 active; further: potency means the concentration at half of the fitted maximal effect; on the % scale 0 is the no-effect control and ±100 the full control effect
#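 Curves were derived by four-parameter Hill fits of normalized qHTS data. The kinetic fluorescent primer-extension read was taken at 0 and 10 min after 50 nM substrate, following a 15 min room-temperature preincubation of 10 nM enzyme with compounds.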
# PI5P4K alpha inh: inhibitors of human PI5P4K alpha; P48426; PI5P4Kalpha enzyme, ADP-Glo luminescence, 60 min; hits give low values; max response, %; 1.2% of 330,000 active; AID 652105; active means max response of -50% or lower; inconclusive means between -30% and -50%; inactive means -30% or higher; further: value at the top dose of about 77 µM; on the % scale 0 is the no-effect control and ±100 the full control effect
# Target sequence (P48426 whole entry, looked up): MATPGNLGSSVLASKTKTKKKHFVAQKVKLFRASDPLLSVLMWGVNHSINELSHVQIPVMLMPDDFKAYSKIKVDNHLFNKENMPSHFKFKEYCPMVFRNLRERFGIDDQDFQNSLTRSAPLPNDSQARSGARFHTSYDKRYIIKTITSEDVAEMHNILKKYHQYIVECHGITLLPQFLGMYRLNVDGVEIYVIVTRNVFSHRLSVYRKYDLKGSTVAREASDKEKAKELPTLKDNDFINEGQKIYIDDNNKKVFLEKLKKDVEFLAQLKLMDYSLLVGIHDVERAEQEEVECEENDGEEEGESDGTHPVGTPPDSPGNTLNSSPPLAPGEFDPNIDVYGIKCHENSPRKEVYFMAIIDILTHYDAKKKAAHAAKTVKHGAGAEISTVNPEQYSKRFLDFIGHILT
#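 ADP-Glo luminescence end-point read after a 60 min room-temperature kinase reaction of PI5P4Kalpha plus substrate, initiated with ATP at 5 microM final. Buffer: 0.038 M HEPES pH 7.4, EGTA, 0.1% CHAPS, 5% DMSO.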
# Pol eta inh: blocks human DNA polymerase eta activity | Q9Y253 | recombinant Pol eta, fluorescent DNA replication assay | Potency, µM (series often up to 114 µM), inactives show at the highest dose activity change, negative = inhibition, usual class: inhibitors | 1.2% of 390,000 active; further: potency means the concentration at half of the fitted maximal effect; on the % scale 0 is the no-effect control and ±100 the full control effect
#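 Pol eta at 10 nM preincubated with compounds 15 min at room temperature; reaction started with fluorescent substrate (50 nM final) and read kinetically at 0 and 10 min.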
# WRN inhibitor: blocks human WRN helicase | WRN helicase unwinding, fluorescent forked duplex, kinetic | Potency, µM (titrated, usually from 114 µM), inactives show top-dose activity change, negative = inhibition, most hits filed as inhibitors | 0.46% of 360,000 active | AID 651768; further: potency means the concentration at half of the fitted maximal effect; on the % scale 0 is the no-effect control and ±100 the full control effect; nearly all actives have a fitted effect of over 55% in size
#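 Fluorescence dequenching readout, ex 525 nm/em 598 nm, kinetic mode: forked duplex DNA (100 nM final) with adjacent fluorophore and quencher unwound by WRN (20 nM final) with 2 mM ATP. Compound preincubation 15 min, room temperature.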
# POLK inh: DNA polymerase kappa (human) inhibition; Q9UBT6; purified Pol kappa, fluorescent DNA synthesis assay, 10 min; Potency, µM (doses to about 107 µM), without a hit: at the top dose activity, negative = inhibition, usual class: inhibitors; 0.53% of 400,000 active; further: potency means the concentration at half of the fitted maximal effect; on the % scale 0 is the no-effect control and ±100 the full control effect
#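 Readout: fluorescence, taken kinetically at 0 and 10 min. Conditions: 10 nM Pol kappa, 15 min RT compound preincubation, 50 nM substrate final. Controls: enzyme-free buffer wells.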
# Pol iota inh: DNA polymerase iota (human) inhibition | Pol iota fluorescent replication assay, 10 min | Potency, µM (series often up to 115 µM), for inactives: at the top dose activity, negative = inhibition, usual class: inhibitors | AID 588590 | 1% of 390,000 active; further: potency means the concentration at half of the fitted maximal effect
#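 Pol iota at 10 nM preincubated 15 min with compounds at room temperature; reaction started with fluorescent substrate, 50 nM final. Fluorescence read kinetically at 0 and 10 min; buffer-only wells as negative control.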
# * = called active by the depositor; ? = inconclusive; · = not tested or not shown; [ ] = remark or other dose. The list is not random: actives were taken first. Their share in the collection is about 2.8%. Unless noted, the call rests on the fitted dose curve; in most records, active means well fitted curve in the direction sought with a large enough effect; inconclusive means small, poorly fitted or top-dose-only effect, or another doubt; inactive means no such curve, though single readings can be large; an effect the other way counts as inactive or inconclusive.
SMILES,Pol beta inh,PI5P4K alpha inh,Pol eta inh,WRN inhibitor,POLK inh,Pol iota inh
O=C(CN1CCN(c2ccccc2F)CC1)c1ccc(O)c(O)c1,7%,5,?,-8%[11.6 µM],?,45µM*
Cc1[nH][nH]c(=O)c1C(c1ccc(Br)cc1)c1c(C)[nH][nH]c1=O,-24%,-1,-5%,2%,-4%,?
CCOC(=O)c1ccc(N2CSC3=C(C#N)C(c4ccc(OC)cc4OC)CC(=O)N3C2)cc1 (stereo unspecified),0%,-26,-9%,-5%,-20%,-2%
O=C1/C(=C\c2ccncc2)SC(=S)N1C1CCCCC1,79µM*,0,-16%,0%,-8%,4%
CCCOc1ccc(/C=N/NC(=O)CSc2ccccn2)cc1OC,79µM*,4,-12%,-6%,-22%,18%
O=C(O)COc1ccccc1/C=N/Nc1ccc(S(=O)(=O)Nc2ccc(Cl)cc2)cc1[N+](=O)[O-],?,-29,28µM*,?,?,?
CC1(C)S[C@@H]2[C@H](NC(=O)[C@H](N)c3ccccc3)C(=O)N2[C@H]1C(=O)OC1OC(=O)c2ccccc21 (stereo partly specified),·,2,-15%,-1%,-11%,?
COc1ccc2[nH]c(=O)c(CN(Cc3ccco3)C(c3nnnn3Cc3ccccc3)C(C)C)cc2c1 (stereo unspecified),4%,0,1%,-16%,-12%,?
O=[N+]([O-])c1ccc(Sc2cccc[n+]2[O-])c2nonc12,20µM*,-53*,4.5µM*,16µM*,32µM*,3.5µM*
CCCCCCCCCC[n+]1ccc(/C=C/c2c(C)[nH]c3ccccc23)cc1,·,·,·,·,-23%,-8%
O=C1CCCC2=C1C1O[C@](c3ccsc3)(Cc3c1ccc1ccccc31)O2,4µM*,·,·,·,·,·
C=CCOC(=O)C(=O)/C=C/c1ccc2c(c1)Cc1ccccc1-2,8%,-13,3%,-22%,-6%,13µM*
Cc1ccc(OCC(=O)OCc2cc(=O)n3nc(-c4cccs4)sc3n2)cc1C,?,·,-19%,·,-38%,?
O=C(CSc1ccc(-c2ccco2)nn1)N1CCCC1,30%,-4,-17%,-6%[57.1 µM],-12%,8%
Cc1cc(/C=C(\C#N)c2nc3ccccc3[nH]2)c(C)n1C,40µM*,1,?,-22%,-15%,?
Cc1cc(Nc2cc(C(=O)O)ccc2C)n2ncnc2n1,10%,4,-19%,-1%,2%,4%
CCOC(=O)c1cccc(Nc2ccc3cc(S(=O)(=O)N4CCCCC4)ccc3n2)c1,-3%,·,-19%,·,-10%,10%
O=C(Nc1ccc(F)cc1)C(c1ccncc1)N1CCN(c2cccc(C(F)(F)F)n2)CC1 (stereo unspecified),·,13,·,-14%,·,·
CN(C)c1ccc(-c2nc(NC3CCNCC3)c3ccccc3n2)cc1,·,·,·,·,32µM*,·
CC1=C(c2ccc(C)c(C)c2)S(=O)(=O)N=C1N1CCC(C(=O)NC(C)c2ccccc2)CC1 (stereo unspecified),2%,·,·,·,-6%,-9%
O=C(O)c1ccccc1C(=O)c1ccc(Sc2ccc(Cl)cc2)c([N+](=O)[O-])c1,79µM*,-12,-14%,1%,0%,15%
COc1ccc(CNC(=O)COC(=O)c2ccc(OCc3c(C)noc3C)cc2)cc1OC,79µM*,-14,-11%,-19%,-3%,-1%
CCN(CC(=O)Nc1cccc(OC)c1)C(=O)C1CC(=O)N(Cc2ccccc2Cl)C1 (stereo unspecified),·,-26,-1%,3%,·,·
Cc1cc(C)nc(NS(=O)(=O)c2ccc(NC(=O)CN3C(=O)S/C(=C\c4ccccc4)C3=O)cc2)n1,8%,-14,0%,-21%,-4%,42%
N#Cc1c(NC(=S)NC(=O)Cc2cccs2)sc2c1CCCCC2,45µM*,·,-6%,-12%,?,-14%
SMILES,Pol beta inh,PI5P4K alpha inh,Pol eta inh,WRN inhibitor,POLK inh,Pol iota inh
CC1(C)C(=O)Nc2ccccc2N1C(=O)COC(=O)C12CC3CC(CC(O)(C3)C1)C2,20µM*,?,14µM*,-5%[11.6 µM],?,50µM*
CC(C)c1nnc(SCC(=O)Nc2ccc3c(c2)OCCO3)n1C,0%,7,-18%,4%,12%,1%
C[n+]1cc2c3c(ccc2c2ccc4cc5c(cc4c21)OCO5)OCO3,7.9µM*,·,?,·,-11%[60.1 µM],28µM*
Cc1c(-c2ccc(Br)cc2)nc2ccccn12,2%[57.1 µM],-5,-14%,-5%,-5%,0%
COc1cc(CNC(=O)c2ccc3c(c2)c(C)c(C)n3Cc2cccc(C)c2)cc(OC)c1OC,-2%,·,-19%,·,-20%,11%
COc1cc(/C=N/NC(=O)c2cc(-c3ccc4c(c3)OCO4)n[nH]2)ccc1O,8.9µM*,-8,?,-8%[11.6 µM],79µM*,?
Cc1nc(C)c(-c2csc(Nc3ccc(S(N)(=O)=O)cc3)n2)s1,4%,4,-11%,-8%,-7%,54%
CC(C)(C)c1ccc(OCCn2cc(C(=O)c3ccco3)c3ccccc32)cc1,11%,·,-16%,·,-11%,-27%
COc1ccc(OC)c(C2CC(=O)N3CN(c4ccc(C)c(Cl)c4)CSC3=C2C#N)c1 (stereo unspecified),1%,-102*,-19%,-5%,-12%,19%
CC(C)CCOc1ccc(C(CC(N)=O)C(=O)O)cc1 (stereo unspecified),12%,1,-14%,-1%,-2%,6%
Cc1nc2ccc(NC(=O)c3ccc(Cl)c([N+](=O)[O-])c3)cc2s1,-6%,6,-10%,-6%,1%,15%
CCOC(=O)COc1c(Br)cc(C2NC(=O)NC(C)=C2C(C)=O)cc1OC (stereo unspecified),?,?,22µM*,-18%[57.1 µM],?,?
Cc1cc(C(=O)CSc2nnc3ccccn23)c(C)n1-c1ccccc1,29%,1,-11%,21%,-2%,27%
CCc1nnc(NS(=O)(=O)c2ccc(NC(=S)NC(=O)/C=C/c3ccc(OC)cc3)cc2)s1,-8%,-10,-11%,?,?,45µM*
COc1ccc(CCNC(=O)c2cc3c(=O)n4ccccc4nc3n(C3CCCCC3)c2=N)cc1,0%,5,-11%,10%,2%,17%
O=C(O)c1c(Cl)c(Cl)c(Cl)c(Cl)c1-c1c2cc(I)c(=O)c(I)c-2oc2c(I)c(O)c(I)cc12,·,·,·,·,12µM*,·
CCCCCCCCNCCS(=O)(=O)NN1CCOCC1,·,-69*,-9%,-4%,-16%,-5%
Cc1cc(C(=O)CSc2nnc(-c3ccncc3)n2-c2ccccc2)c(C)n1C,45µM*,·,?,?,-24%,18µM*
Cc1cccc(C(=O)Nc2sc(C)c(-c3ccccc3)c2C#N)c1,-17%,2,-15%,-5%,-11%,?
Cc1cc(O)c(C=O)c2c1C(=O)Oc1c(CO)c(O)c3c(c1O2)C(O)OC3=O (stereo unspecified),2.2µM*,-84*,2.8µM*,3.5µM*,0.79µM*,1.1µM*
CCOc1ccc(NC(=O)CN(C)Cc2cc(=O)n3c(-c4ccccc4)csc3n2)cc1OCC,25µM*,-29,-3%,-6%,-11%,?
COc1ccc(NC(=O)/C(C#N)=C/c2ccc(C)o2)cc1,2%,·,-13%,·,4%,20%
